Experimental data from ChEMBL document CHEMBL3988442, “University of Dundee, Small-Polar-MMV Screening Library” (2021).
For some assays here: Entries with a potency or affinity are not part of this list.

Legend:
Parameters in all cases: scale not given: direction of the effect not stated beside the values
[1] = target: Protein translocase subunit SecA (Escherichia coli (strain K12)) (UniProt P10408); assay: Assay to Identify E. coli SecA ATPase Inhibitors; type: functional; conditions: 30 µM
[2] = target: T1, Ubiquitin-activating enzyme e1, putative (Leishmania donovani (strain BPK282A1)) (UniProt E9BSI1); assay: Leishmania donovani Ubiquitin Activating Enzyme (LdE1); type: functional; conditions: 30 µM
T1 sequence (whole entry): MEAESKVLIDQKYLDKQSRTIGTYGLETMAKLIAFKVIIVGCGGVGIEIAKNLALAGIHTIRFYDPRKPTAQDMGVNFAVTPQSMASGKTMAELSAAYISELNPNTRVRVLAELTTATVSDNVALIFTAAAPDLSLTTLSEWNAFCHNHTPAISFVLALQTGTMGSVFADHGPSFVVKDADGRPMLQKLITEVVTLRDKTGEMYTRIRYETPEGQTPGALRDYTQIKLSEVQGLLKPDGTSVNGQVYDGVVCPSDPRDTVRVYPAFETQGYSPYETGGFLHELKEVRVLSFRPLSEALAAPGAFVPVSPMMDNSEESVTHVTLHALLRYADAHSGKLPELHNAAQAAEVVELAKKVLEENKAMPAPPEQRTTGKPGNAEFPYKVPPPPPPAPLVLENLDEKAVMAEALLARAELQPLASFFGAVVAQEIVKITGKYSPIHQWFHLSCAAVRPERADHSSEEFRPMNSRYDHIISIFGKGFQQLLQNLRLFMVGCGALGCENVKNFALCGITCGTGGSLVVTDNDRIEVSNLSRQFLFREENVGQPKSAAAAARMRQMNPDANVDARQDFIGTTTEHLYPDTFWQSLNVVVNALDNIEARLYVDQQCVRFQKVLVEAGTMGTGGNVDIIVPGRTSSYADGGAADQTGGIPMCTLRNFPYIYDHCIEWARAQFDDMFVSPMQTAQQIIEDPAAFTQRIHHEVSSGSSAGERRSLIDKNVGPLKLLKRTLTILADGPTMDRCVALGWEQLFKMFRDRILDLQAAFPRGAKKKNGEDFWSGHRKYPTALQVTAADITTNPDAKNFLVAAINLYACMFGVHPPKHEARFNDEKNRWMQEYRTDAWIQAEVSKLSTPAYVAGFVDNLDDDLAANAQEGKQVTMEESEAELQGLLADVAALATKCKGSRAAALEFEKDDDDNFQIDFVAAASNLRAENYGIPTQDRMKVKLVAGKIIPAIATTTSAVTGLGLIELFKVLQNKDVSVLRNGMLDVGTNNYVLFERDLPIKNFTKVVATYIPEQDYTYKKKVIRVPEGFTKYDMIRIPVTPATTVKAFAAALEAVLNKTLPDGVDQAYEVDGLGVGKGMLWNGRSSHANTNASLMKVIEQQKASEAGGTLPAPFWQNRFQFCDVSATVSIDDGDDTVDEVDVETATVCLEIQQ

[3] = target: AMP-activated protein kinase, AMPK (Homo sapiens) (UniProt P54646+O43741+P54619+Q9UGJ0+Q9Y478+Q13131+Q9UGI9); assay: AMP-dependent Kinase enzyme assay. An in vitro enzyme assay that detects ADP turnover that is directly proportional to AMPK activity. This uses naive AMPK that is activated during the assay with MK-8722; type: functional; conditions: 30 µM
[4] = target: Sialic acid-binding Ig-like lectin 9 (Homo sapiens) (UniProt Q9Y336); assay: Hs-Siglec9 ALPHAscreen SOP 20170721; conditions: 10 µM
Chain of Sialic acid-binding Ig-like lectin 9 (Homo sapiens) (Q9Y336 whole entry): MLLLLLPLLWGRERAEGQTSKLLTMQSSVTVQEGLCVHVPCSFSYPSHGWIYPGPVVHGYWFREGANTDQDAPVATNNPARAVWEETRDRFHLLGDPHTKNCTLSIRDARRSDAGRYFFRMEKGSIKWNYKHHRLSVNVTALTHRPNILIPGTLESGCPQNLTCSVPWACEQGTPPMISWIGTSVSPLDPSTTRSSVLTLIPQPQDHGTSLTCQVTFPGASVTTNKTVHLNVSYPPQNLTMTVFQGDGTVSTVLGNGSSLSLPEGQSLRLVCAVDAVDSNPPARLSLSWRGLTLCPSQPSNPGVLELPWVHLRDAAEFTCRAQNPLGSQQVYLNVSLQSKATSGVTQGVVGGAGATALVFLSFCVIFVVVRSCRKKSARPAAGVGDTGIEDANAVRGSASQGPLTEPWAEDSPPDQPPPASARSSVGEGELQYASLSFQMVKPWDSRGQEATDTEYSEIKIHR

Trypanosoma cruzi = assay: Trypanosoma cruzi phosphomannomutase and mannose-1-phosphate guanylyltransferase assay; type: functional; conditions: 10 µM
[5] = target: T2, Arginase-2, mitochondrial (Homo sapiens) (UniProt P78540); assay: in vitro enzyme assay to detect the production of urea directly proportional to the activity of Arginase II; type: functional; conditions: 33.3 µM; also: in the data most compounds retested in dose-response had high values
T2 sequence (whole entry): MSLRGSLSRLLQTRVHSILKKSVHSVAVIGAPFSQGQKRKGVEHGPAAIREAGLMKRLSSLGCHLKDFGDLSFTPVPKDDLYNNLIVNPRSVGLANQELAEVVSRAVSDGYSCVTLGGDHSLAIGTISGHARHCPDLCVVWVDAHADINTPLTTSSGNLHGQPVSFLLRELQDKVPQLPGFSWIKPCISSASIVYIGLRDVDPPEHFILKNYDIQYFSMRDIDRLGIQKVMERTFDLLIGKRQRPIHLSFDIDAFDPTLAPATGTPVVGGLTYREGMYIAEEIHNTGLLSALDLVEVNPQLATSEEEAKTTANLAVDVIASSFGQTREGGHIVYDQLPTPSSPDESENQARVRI

[6] = target: T3, Proteasome subunit beta (Trypanosoma cruzi) (UniProt O96673); assay: Trypanosoma cruzi proteasome chymotrypsin-like activity (TcProtChymo) assay.; also: in the data most compounds retested in dose-response had high values; type: functional; conditions: 9.37 µM
T3 sequence (whole entry): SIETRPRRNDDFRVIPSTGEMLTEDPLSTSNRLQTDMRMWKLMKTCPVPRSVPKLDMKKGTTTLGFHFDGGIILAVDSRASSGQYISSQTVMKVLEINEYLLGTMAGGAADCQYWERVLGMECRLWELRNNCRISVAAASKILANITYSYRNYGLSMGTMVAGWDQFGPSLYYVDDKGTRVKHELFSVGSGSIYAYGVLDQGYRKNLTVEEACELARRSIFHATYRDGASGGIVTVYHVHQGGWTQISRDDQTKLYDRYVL

Homo sapiens = species on record: Homo sapiens; assay: To identify inhibition of the IFN signalling (Jak-Stat) pathway via expression of an eGFP reporter gene under the control of an IFN-stimulated response element (ISRE) containing MxA promoter.; type: functional; conditions: 30 µM
[7] = target: T4, Tyrosyl-tRNA synthetase, putative (Trypanosoma cruzi (strain CL Brener)) (UniProt Q4DSP6); assay: Trypanosoma cruzi tyrosyl tRNA synthetase (TcYRS) _High Tyrosine SOP; type: functional; conditions: 30 µM; also: in the data most compounds retested in dose-response had high values
T4 sequence (whole entry): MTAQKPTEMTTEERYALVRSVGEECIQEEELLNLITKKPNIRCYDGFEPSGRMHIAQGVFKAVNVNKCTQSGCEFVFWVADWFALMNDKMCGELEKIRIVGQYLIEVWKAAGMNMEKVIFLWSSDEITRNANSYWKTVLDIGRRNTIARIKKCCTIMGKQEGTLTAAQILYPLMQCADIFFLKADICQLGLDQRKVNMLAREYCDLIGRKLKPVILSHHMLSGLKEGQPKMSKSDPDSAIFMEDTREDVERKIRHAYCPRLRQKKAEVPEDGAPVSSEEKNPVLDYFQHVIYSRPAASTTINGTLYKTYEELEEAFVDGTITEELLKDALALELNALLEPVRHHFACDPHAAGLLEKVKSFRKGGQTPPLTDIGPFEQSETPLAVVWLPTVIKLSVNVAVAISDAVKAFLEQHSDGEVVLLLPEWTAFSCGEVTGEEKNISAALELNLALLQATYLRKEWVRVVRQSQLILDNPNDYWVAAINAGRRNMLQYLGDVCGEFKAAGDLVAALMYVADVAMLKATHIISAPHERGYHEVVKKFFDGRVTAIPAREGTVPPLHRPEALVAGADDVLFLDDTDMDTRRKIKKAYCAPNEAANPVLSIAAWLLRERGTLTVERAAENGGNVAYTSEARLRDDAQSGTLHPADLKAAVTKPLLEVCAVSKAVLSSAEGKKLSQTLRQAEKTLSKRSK

[8] = target: T4, Tyrosyl-tRNA synthetase, putative (Trypanosoma cruzi (strain CL Brener)); assay: Trypanosoma cruzi tyrosyl tRNA synthetase (TcYRS) SOP; type: functional; conditions: 30 µM
[9] = target: Chromo domain-containing protein 1 (Saccharomyces cerevisiae (strain ATCC 204508 / S288c) (Baker's yeast)) (UniProt P32657); assay: ScCHD-1 Enzyme Inhibition Assay; type: functional; conditions: 30 µM; also: in the data most compounds retested in dose-response had high values
Chain of Chromo domain-containing protein 1 (Saccharomyces cerevisiae (strain ATCC 204508 / S288c) (Baker's yeast)) (P32657 whole entry, the tested form may be a part): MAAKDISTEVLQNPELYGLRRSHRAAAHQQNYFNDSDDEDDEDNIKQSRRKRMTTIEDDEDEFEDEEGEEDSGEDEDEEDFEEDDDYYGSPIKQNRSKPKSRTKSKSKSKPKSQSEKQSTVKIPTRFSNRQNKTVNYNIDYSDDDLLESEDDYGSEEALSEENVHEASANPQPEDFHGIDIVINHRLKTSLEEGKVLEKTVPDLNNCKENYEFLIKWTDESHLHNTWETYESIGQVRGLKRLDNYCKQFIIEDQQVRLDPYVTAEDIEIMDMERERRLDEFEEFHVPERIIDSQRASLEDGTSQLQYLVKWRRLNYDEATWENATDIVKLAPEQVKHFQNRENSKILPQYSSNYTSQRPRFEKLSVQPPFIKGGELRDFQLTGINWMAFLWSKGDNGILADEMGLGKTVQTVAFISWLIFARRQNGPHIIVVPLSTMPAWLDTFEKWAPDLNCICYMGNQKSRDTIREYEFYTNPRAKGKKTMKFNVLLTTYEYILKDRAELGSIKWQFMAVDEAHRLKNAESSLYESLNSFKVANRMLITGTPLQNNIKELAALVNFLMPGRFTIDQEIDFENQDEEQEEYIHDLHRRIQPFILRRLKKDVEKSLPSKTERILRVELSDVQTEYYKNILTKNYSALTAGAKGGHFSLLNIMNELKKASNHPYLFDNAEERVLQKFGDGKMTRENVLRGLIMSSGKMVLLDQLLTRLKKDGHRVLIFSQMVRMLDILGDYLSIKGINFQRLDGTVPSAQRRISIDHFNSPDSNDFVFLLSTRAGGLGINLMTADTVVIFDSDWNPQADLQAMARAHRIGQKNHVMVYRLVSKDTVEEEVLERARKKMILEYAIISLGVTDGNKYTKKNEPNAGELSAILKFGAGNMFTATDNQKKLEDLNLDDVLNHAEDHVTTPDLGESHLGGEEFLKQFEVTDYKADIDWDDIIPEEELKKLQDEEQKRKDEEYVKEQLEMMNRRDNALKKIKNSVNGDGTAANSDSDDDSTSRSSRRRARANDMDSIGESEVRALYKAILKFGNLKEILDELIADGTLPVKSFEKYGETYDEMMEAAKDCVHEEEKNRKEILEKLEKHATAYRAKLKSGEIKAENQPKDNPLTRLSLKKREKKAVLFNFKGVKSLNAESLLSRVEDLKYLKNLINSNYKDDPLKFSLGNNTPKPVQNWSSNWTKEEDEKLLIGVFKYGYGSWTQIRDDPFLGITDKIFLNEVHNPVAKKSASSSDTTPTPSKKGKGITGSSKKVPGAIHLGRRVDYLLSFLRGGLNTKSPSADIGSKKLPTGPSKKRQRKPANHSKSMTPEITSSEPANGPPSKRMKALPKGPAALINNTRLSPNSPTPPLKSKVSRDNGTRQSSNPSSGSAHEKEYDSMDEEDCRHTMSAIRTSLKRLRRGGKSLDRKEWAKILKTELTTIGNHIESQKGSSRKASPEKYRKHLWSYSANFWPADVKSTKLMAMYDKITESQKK

Chain of Protein translocase subunit SecA (Escherichia coli (strain K12)) (P10408 whole entry): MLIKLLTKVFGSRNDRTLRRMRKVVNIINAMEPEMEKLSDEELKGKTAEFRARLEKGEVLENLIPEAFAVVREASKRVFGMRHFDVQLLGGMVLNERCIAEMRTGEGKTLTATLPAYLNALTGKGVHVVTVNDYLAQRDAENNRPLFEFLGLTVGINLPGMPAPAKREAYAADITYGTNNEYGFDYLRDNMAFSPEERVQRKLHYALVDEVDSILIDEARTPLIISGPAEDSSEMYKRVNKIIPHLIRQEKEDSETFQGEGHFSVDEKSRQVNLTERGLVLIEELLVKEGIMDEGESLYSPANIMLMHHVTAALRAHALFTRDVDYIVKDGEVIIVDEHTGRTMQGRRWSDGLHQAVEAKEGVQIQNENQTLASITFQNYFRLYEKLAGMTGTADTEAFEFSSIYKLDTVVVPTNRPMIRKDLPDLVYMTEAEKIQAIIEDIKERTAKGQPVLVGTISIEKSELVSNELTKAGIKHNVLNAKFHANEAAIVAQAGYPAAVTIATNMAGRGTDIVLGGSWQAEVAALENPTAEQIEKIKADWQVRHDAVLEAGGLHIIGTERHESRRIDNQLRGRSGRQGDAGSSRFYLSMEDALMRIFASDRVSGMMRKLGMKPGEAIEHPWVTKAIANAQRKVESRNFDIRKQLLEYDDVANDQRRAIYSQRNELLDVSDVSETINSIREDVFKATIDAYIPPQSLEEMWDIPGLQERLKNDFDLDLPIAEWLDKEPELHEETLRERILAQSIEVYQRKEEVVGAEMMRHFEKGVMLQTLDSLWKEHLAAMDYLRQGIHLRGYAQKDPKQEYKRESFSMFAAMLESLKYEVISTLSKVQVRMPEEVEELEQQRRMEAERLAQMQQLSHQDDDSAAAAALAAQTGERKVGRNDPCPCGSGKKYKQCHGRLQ

Row | SMILES | Percent Effect [1] | Percent Effect [2] | Percent Effect [3] | Percent Effect [4] | Percent Effect (Trypanosoma cruzi) | Percent Effect [5] | Percent Effect [6] | Percent Effect (Homo sapiens) | Percent Effect [7] | Percent Effect [8] | Percent Effect [9]
1 | CCOC[C@H]1CC[C@H]2[C@H](CCN2C(=O)c2ccncc2F)O1 | -2.56% | 2.7% | 3.1% | -3.88% | 1.07% | 3.72% | 5.92% | -17.8% | 2.15% | 3.7% | -2.81%
2 | CC(O)CN1CCN(C(=O)c2cccn2Cc2ccncc2)CC1 (stereo not given) | -5.17% | 10.1% | 0.216% | 10.1% | 2.74% | 2.66% | -2.38% | 3.13% | 0.493% | 13.9% | -8.49%
3 | Nc1cc2c(nn1)CCN(C(=O)c1cccc3c1OCCO3)C2 | 0.377% | 2.6% | -2.26% | 6.77% | 8.24% | 0.356% | 4.05% | 10.7% | 5.83% | 12.2% | -10.5%
4 | CCc1cnc(CN(C(C)=O)C2CCN(CCS(C)(=O)=O)C2)o1 (stereo not given) | -2.33% | 6.94% | -4.16% | 16.1% | 0.291% | 9.27% | 13.3% | 10.7% | 4.21% | 10.3% | -8.92%
5 | CC(C)(C)n1ncc2c1CCCC2NCc1cccc2c1OCO2 (stereo not given) | -2.65% | -1.27% | 2.85% | 2.62% | -4.41% | 6.24% | 10.1% | 12.2% | 1.04% | -5.06% | -10.4%
6 | O=C(NCCc1ccccn1)NC1CCN(c2ncccn2)CC1 | -2.63% | 16.4% | 1.28% | 3.94% | -1.59% | 2% | 12.9% | -1.99% | 9.38% | 23.5% | -4.07%
7 | O=C(Nc1nccs1)N1CCCC(N2CCNC2=O)C1 (stereo not given) | -3.07% | 11% | 7.04% | 15.8% | 0.196% | 17.3% | 21.1% | 2.14% | 4.3% | 22.5% | -6.39%
8 | CC(C)(C)c1ncc(C(=O)NCCNC(=O)c2ccccc2)s1 | -3.42% | 21.1% | -4.68% | 1.92% | -3.64% | 0.36% | 10.7% | 12.2% | 7.39% | 18.5% | -4.66%
9 | Cn1nc(CNC(=O)C2CCCC2)cc1C1CC1 | -6.17% | 10.4% | -2.49% | -7.84% | 5.23% | -0.645% | 2.79% | 6.93% | 0% | 16.7% | -8.08%
10 | COc1ccc(C)cc1CNCc1ccc(-n2nc(C)cc2C)nc1 | 0.678% | 10.5% | 3.46% | 0.511% | -2.82% | 1.15% | 12.2% | 22.1% | 3.43% | 17.1% | -9.32%
